In PubChem BioAssay:
Values without a mark were called inactive. Calls of active or inactive are those of the source. Cut-off read from the data, not from the text of the source, unless noted: active = inhibition above about 33%; inactive = the rest.

Experiments:
[1] = StAR promoter reporter inhibitors, counter-screen for LRH-1 inverse agonist project, cell-based, luminescence, high throughput (AID 651611; in the data active = inhibition above about 28%); settings: StAR promoter luciferase reporter counterscreen, at 3.6 µM, stronger effect = higher value
[2] = molecular target: Nuclear receptor subfamily 5 group A member 2 (Homo sapiens) (UniProt O00482); assay: NR5A2 activity suppression in reporter cells – cell-based, luminescence, confirmation (AID 651613; in the data active = inhibition above about 42%;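 note: HEK293T cells co-transfected with LRH-1 and StAR promoter luciferase reporter; 0% = vehicle wells and 100% = parental cells lacking receptor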); settings: cell-based LRH-1 luciferase reporter, inverse agonism; at 3.6 µM; stronger effect = higher value
[3] = molecular target: Steroidogenic factor 1 (Homo sapiens) (UniProt Q13285); assay: inverse agonism at SF1 nuclear receptor – cell-based, luminescence, high throughput, counter-screen for LRH-1 inverse agonist project (AID 651614; in the data active = inhibition above about 44%;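 note: cells cotransfected with StAR promoter reporter and SF1 expression vector; 0% = vehicle on cells with receptor and 100% = vehicle on cells lacking receptor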); settings: cell-based SF1 luciferase reporter, at 3.6 µM, stronger effect = higher value
[4] = compounds suppressing VP16-driven luciferase signal – cell-based, luminescence, high throughput, counter-screen for LRH-1 inverse agonist project (AID 651615); settings: Gal4-VP16 luciferase reporter cells, at 3.6 µM, stronger effect = higher value

Sequence of Nuclear receptor subfamily 5 group A member 2 (Homo sapiens) (O00482 whole entry, looked up): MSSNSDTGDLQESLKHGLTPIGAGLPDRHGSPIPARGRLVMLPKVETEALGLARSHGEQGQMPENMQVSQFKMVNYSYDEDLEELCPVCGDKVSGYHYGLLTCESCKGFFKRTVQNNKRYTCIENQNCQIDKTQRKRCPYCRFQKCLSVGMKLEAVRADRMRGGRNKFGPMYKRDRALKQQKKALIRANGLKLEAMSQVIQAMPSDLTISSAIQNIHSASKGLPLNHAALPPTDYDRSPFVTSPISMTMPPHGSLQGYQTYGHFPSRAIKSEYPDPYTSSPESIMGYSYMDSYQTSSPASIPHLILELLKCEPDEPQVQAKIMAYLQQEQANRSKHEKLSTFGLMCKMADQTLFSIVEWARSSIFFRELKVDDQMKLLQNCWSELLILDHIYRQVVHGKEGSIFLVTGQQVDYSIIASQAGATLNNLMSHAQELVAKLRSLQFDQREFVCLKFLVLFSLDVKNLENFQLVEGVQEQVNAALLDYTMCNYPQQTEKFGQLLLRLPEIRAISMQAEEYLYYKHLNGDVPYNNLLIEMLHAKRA
Sequence of Steroidogenic factor 1 (Homo sapiens) (Q13285 whole entry, looked up, the tested form may be a part): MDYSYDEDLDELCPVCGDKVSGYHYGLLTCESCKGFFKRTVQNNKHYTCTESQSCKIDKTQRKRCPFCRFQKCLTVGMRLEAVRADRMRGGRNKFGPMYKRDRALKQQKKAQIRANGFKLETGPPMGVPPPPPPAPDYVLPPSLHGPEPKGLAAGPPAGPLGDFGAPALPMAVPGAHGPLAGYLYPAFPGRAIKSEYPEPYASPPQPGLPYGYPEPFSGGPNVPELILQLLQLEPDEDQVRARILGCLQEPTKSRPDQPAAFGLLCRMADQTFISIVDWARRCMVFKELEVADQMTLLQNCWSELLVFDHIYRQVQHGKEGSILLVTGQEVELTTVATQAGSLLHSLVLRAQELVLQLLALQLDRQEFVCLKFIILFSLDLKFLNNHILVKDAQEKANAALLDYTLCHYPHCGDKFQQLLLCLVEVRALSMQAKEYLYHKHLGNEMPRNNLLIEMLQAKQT

Compound | inhibition [1] | inhibition [2] | inhibition [3] | inhibition [4]
CCOC(=O)c1ccc(Nc2nc(-c3cccnc3)nc3ccccc23)cc1 | 44.5% (active) | 49.6% (active) | 41.1% | 11.4%
O=C(O)/C=C/C(=O)Nc1ccccc1SC(F)(F)C(F)(F)C(F)(F)F | 20.1% | 54.8% (active) | 45.5% (active) | 6.88%
NC(=O)C1CCN(C(=O)COc2ccc3c4c(c(=O)oc3c2)CCCC4)CC1 | 12.7% | 59.3% (active) | 50.3% (active) | -6.57%
Cc1ccc(NC(=O)c2ccc([N+](=O)[O-])o2)cc1S(=O)(=O)N1CCOCC1 | 17.7% | 58.5% (active) | 58.8% (active) | -4.03%
O=C(c1ccccc1Br)N1CCN(c2ccc([N+](=O)[O-])c(N3CCOCC3)c2)CC1 | 8.23% | 42% (active) | 38.9% | -4.88%
COc1ccc(C2=NS(=O)(=O)N(C)C(C(=O)N3CCc4ccccc4C3)=C2)cc1OC | 5.52% | 43% (active) | 46.2% (active) | 24.2%
CNC(=O)c1nc(C)c(C2(C)CC(c3cccc([N+](=O)[O-])c3)=NO2)s1 (stereo unspecified) | 8.75% | 27% | 35.6% | -1.29%
COc1ccc(OC)c(NC(=O)c2ccccc2NC(=O)c2ccco2)c1 | 12.6% | 45.3% (active) | 47.3% (active) | -1.48%
c1csc(CCNc2ncnc3sc4c(c23)CCC4)c1 | 10.5% | 63.7% (active) | 60.7% (active) | 48.9% (active)
CC(=O)Nc1ccc(NC(=O)CSc2nc(N)c(NC(=O)c3ccco3)c(=O)[nH]2)cc1 | 13.1% | 51.4% (active) | 48.4% (active) | -7.2%
CCc1cccc2sc(N3CCN(C(=O)c4ccc([N+](=O)[O-])o4)CC3)nc12 | 3.02% | 57.7% (active) | 52.5% (active) | 17.4%
Cc1ccc(C)c(NC(=O)CSc2nnc(-c3n[nH]c4ccccc34)o2)c1 | 10.3% | 58.9% (active) | 50.4% (active) | 5.08%
Cc1cccc(-c2cc(NCCc3cccnc3)n3nccc3n2)c1 | 14.2% | 51.1% (active) | 41.3% | -2.05%
Cc1ccc(N2CC(C(=O)Nc3nc4ccc(S(C)(=O)=O)cc4s3)CC2=O)cc1C (stereo unspecified) | 11.2% | 44.6% (active) | 34.7% | -2.05%
OCCCNc1ncnc2oc(-c3ccccc3)c(-c3ccccc3)c12 | 9.63% | 35.1% | 27.6% | 13.3%
COc1ccc(NC(=O)CN2C(=O)NC3(CCCc4ccccc43)C2=O)c(OC)c1 (stereo unspecified) | 12.3% | 50.9% (active) | 42% | -6.1%
Cc1ccc(-c2csc(NC(=O)c3ccc([N+](=O)[O-])o3)n2)cc1 | 3.07% | 57.5% (active) | 54.4% (active) | -19.4%
CNC(=S)N/N=C/c1cn(Cc2ccc(C)cc2)c2ccccc12 | 2.35% | 46.9% (active) | 46.8% (active) | 1.56%
COc1cccc(/C=N/Nc2nc(Nc3ccccc3)nc(-n3nc(C)cc3C)n2)c1O | 40.7% (active) | -7.01% | 0.2% | -6.05%
CC1(c2ccc3ccccc3c2)NC(=O)N(CC(=O)N2CCN(Cc3ccc(C#N)cc3)CC2)C1=O (stereo unspecified) | 32.1% (active) | 66.1% (active) | 62.4% (active) | 53.5% (active)
CC1(C(=O)NCc2ccco2)Cc2c(-c3ccccc3)ccnc2O1 (stereo unspecified) | 42% (active) | 36.3% | 59% (active) | 26.6%
Cc1cc2ccccn2c1C(=O)c1cccc([N+](=O)[O-])c1 | 10.1% | 44% (active) | 42% | -4.87%
COc1ccc(C(=O)N/N=C(\c2ccccc2)c2ccccn2)cc1 | 76.4% (active) | 80.3% (active) | 84.9% (active) | 60.4% (active)
CS(=O)(=O)N1Cc2cc(C(=O)NCC3CC3)nc(-c3cccc(-c4cccnc4)c3)c2[C@@H]1CCO | 8.47% | 49.4% (active) | 47.5% (active) | -12.3%
CC1CC(=Cc2ccc(N)cc2)C(=O)O1 (stereo unspecified) | -13.5% | 41.8% (active) | 47.7% (active) | -23.5%
C=CCOc1ccccc1CN(C(=O)CCl)c1ccc2c(c1)OCO2 | 7.87% | 68.8% (active) | 53.5% (active) | -54.5%
Nc1cccc(OCCCCCOc2cccc(N)c2)c1 | -18.2% | 41.7% (active) | 54% (active) | -5%

Compound | inhibition [1] | inhibition [2] | inhibition [3] | inhibition [4]
O=C(CSC1=NC2(CCCCCC2)N=C1c1ccccc1)Nc1ccc2c(c1)OCCO2 | 8.01% | 60.2% (active) | 62.2% (active) | 12.7%
COC(=O)c1ccc(N2CCCCC2)c(NC(=O)c2ccco2)c1 | 9.72% | 55.3% (active) | 61.5% (active) | 4.64%
CCn1c(=NC(=O)CCS(=O)(=O)c2ccccc2)sc2cccc(OC)c21 | 6.25% | 108% (active) | 70.3% (active) | 69.2% (active)
Oc1c(Cl)cc(CN2CCOCC2)c2cccnc12 | 4.86% | 18.4% | 6.83% | -5.55%
CC(=O)Nc1ccc(NC(=O)COC(=O)Cc2c[nH]c3ccccc23)cc1 | 18.8% | 67.4% (active) | 53.8% (active) | -15.3%
CNc1nc2sc3c(c2c(=O)n1C)CC(C)(C)SC3 | 2.32% | 34.9% | 45.6% (active) | -1.52%
O=C(c1ccccc1)c1cc(-c2ccccn2)c(N2CCOCC2)s1 | -8.68% | 68.3% (active) | 63.4% (active) | 0.02%
COc1ccc(/C=N/NC(=O)c2ccc(NC(=O)c3cccc([N+](=O)[O-])c3)cc2)c(OC)c1 | 13.1% | 53.6% (active) | 46.5% (active) | 2.35%
COc1ccc(N2CC(C(=O)N/N=C/c3ccc(C)cc3)CC2=O)cc1 (stereo unspecified) | 40.7% (active) | 40% | 29.4% | 19.5%
Cc1ccccc1C(=O)N1CCN(c2ccc(NC(=O)c3ccc([N+](=O)[O-])o3)cc2)CC1 | 25.2% | 64.4% (active) | 69.1% (active) | 2.37%
CCN(CC)C1Oc2cc3c(cc2C(c2cc(OC)c(OC)c(OC)c2)C1C)OCO3 (stereo unspecified) | 31.5% (active) | 18.4% | 29.8% | 25.9%
O=C(CCl)NCc1cc(-c2ccc(Cl)cc2)no1 | 43.5% (active) | 70.7% (active) | 72.3% (active) | -3.6%
N#CCc1ccc(OCCCN2CCC(C(O)(c3ccccc3)c3ccccc3)CC2)cc1 | 8.39% | 40.8% | 27.8% | 12.4%
COCc1cccc(-c2csc(C(C)(O)c3cccc(OC)c3)n2)c1 (stereo unspecified) | -0.93% | 45.2% (active) | 29.1% | 11.7%
Cc1ccc(NC(=O)CSc2nnc(CNC(=O)c3ccco3)n2C)c(C)c1 | 6.66% | 58.5% (active) | 51.4% (active) | -7.24%
O=[N+]([O-])c1ccc(N2CCCC2)cc1NC1CC1 | 0.53% | 47.1% (active) | 47.3% (active) | -3.08%
COc1ccc(NC(=O)CSc2nnc(Cc3ccccc3)c(=O)n2N)c(OC)c1 | 5.02% | 51% (active) | 54.2% (active) | 5.51%
CCOc1ccc(NC(=O)CSc2nc3cccnc3n2CCOC)cc1 | 21.3% | 64.4% (active) | 62.1% (active) | -10.9%
COc1cc(-c2cc(NC=O)c3ncc(-c4ccc(C(C)=O)cc4)n3c2)ccc1O | 56.8% (active) | 64.4% (active) | 60.6% (active) | -49.1%
Cc1cc(OCC(=O)NC2CC2)c2c(C)cc(=O)oc2c1 | 18.9% | 65.5% (active) | 58.2% (active) | -8.04%
NC(=O)c1ccc(NC(=O)COC(=O)C2COc3ccccc3O2)cc1 (stereo unspecified) | 21.9% | 52.4% (active) | 56.7% (active) | -20.5%
Cc1ccc2nc(-c3ccc(NS(C)(=O)=O)cc3)cc(-c3ccccc3)c2c1 | 8.04% | 51.1% (active) | 51.8% (active) | -2.14%
Cc1cc(OCC(=O)Nc2nccs2)c2c(C)cc(=O)oc2c1 | 16.2% | 66.6% (active) | 55.3% (active) | -19.8%
CCOc1ccc(NC(=O)COC(=O)c2ccc3c(c2)OCCO3)cc1 | 14% | 57.6% (active) | 51.9% (active) | -12.9%
COc1ccc(CCNC(=O)CSC2=Nc3ccccc3C3=NC(C(C)C)C(=O)N23)cc1OC (stereo unspecified) | 21.5% | 62.3% (active) | 53.1% (active) | 0.61%
CC(=O)N1CCc2c(sc(NC(=O)CCS(=O)(=O)c3ccc(C)cc3)c2C#N)C1 | 11.7% | 52.5% (active) | 43.6% (active) | -1.4%
CC1(C)Cc2c(sc3nc(SCC(=O)NCc4ccco4)n(-c4ccccc4)c(=O)c23)CS1 | 14% | 41.6% (active) | 40.7% | 4.77%
